As usually defined, the AC50 is the concentration at which the activity in the assay is half-maximal.

Molecules are shown by their SMILES. Several values for one entry are separate records, joined by “and”; a condition that tells them apart may be missing. Equal entries are not always repeated. Inconclusive results are not listed. A structure can be active in one record and inactive in another. Activity calls are given as the source filed them. How the source made its calls: active means hit-call score of the fitted dose curve at least 0.9, where 1 is the maximum; inconclusive means response in the unintended direction; inactive means score below 0.9.

Consider 16 molecules from PubChem BioAssay (EPA / NIEHS).

Chain of human Dopamine Transporter (DAT), SLC6A3 (gene 6531) (Q01959 whole entry, looked up): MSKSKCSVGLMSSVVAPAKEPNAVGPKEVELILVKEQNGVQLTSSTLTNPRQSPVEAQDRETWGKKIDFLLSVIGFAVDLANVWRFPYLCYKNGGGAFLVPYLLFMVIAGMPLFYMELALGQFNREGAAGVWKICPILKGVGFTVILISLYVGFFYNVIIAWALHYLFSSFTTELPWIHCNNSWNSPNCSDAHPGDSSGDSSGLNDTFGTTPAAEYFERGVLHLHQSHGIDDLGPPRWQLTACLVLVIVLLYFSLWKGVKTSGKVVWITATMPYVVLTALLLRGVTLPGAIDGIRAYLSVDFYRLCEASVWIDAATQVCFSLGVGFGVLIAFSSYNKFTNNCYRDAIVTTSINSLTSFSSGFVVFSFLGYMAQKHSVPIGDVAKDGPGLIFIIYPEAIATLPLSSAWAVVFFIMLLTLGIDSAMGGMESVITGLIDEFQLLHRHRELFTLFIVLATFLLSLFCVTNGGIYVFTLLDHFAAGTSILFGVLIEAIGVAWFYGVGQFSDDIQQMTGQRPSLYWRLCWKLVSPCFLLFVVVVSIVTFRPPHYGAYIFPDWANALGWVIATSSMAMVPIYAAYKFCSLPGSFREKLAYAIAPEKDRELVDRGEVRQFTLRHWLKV

This assay addresses human Dopamine Transporter (DAT), SLC6A3 (gene 6531) (UniProt Q01959). Put plainly: NVS_TR_hDAT: NovaScreen (NVS) Transporter Assay for human Dopamine Transporter (DAT) (AID 2283374). As for the experimental part: NVS_TR_hDAT is a biochemical, single-readout assay that uses extracted gene-proteins in a cell-free assay. Measurements were taken 1 hour after chemical dosing in a 96-well plate.NVS_TR_hDAT is one of one assay component(s) measured or calculated from the NVS_TR_hDAT assay. It is designed to make measurements of radioligand binding, a form of binding reporter, as detected with scintillation counting signals by Filter-based radiodetection technology.Data from the assay component NVS_TR_hDAT was analyzed into 1 assay endpoint. This assay endpoint, NVS_TR_hDAT, was analyzed in the positive analysis fitting direction relative to DMSO as the negative control and baseline of activity. Using a type of binding reporter, loss-of-signal activity can be used to understand changes in the binding as they relate to the gene SLC6A3. Furthermore, this assay endpoint can be referred to as a primary readout, because the performed assay has only produced 1 assay endpoint. To generalize the intended target to other relatable targets, this assay endpoint is annotated to the transporter intended target family, where the subfamily is neurotransmitter transporter.
Binding assays used specific radioligands (tritiated, iodinated) with non-radioactive competitive displacement ligands in agonist or antagonist protocols (as indicated) and various reference compounds and inhibitors to titrate specific binding to receptors and transporters. Most enzyme assays (CYPs, kinases, phosphatases, proteases, HDACs) used recombinant protein and specific substrates (fluorescence mostly, some colorimetric and radioactive) and inhibitors, followed by a biochemical separation of substrate and product. All assays for the biochemical HTS were initially run in duplicate at a single concentration (10 uM for CYP450 assays and 25 uM for all others). […] Each assay was run with positive and negative controls, and concurrent controls on every plate. The follow-up (secondary) screen tested active chemical-pairs in concentration series, as well as a few additional assays not tested in the primary screen, some selected negative inactives, and several cases re-run in the concentration series for confirmatory purposes.
On to `COC(=O)C(C)Oc1ccc(Oc2ccc(Cl)cc2Cl)cc1` (stereo not drawn), for which the molecule was classed as inactive and the AC50 was 14.2 µM (active).

In the case of `C#CCOS(=O)OC1CCCCC1Oc1ccc(C(C)(C)C)cc1` (stereo not drawn), the AC50 was 9.17 µM (active).

For `C=CCC1=C(C)C(OC(=O)C2C(C=C(C)C)C2(C)C)CC1=O` (stereo not drawn), the AC50 was 7.76 µM (active) and 487 nM (active) and 23.7 µM (active); the call was inactive.

As for `CON(C)C(=O)Nc1ccc(Cl)c(Cl)c1`, the AC50 was 13.4 µM (active).

As for `N#CC(CCc1ccc(Cl)cc1)(Cn1cncn1)c1ccccc1` (stereo not drawn), the AC50 was 7.06 µM (active).

Consider `C=CCC1=C(C)[C@@H](OC(=O)[C@@H]2[C@@H](C=C(C)C)C2(C)C)CC1=O`, for which the AC50 was 18.6 µM (active).

On to `Fc1ccc(Oc2ccnc3cc(Cl)cc(Cl)c23)cc1`, for which the AC50 is 9.77 µM (active).

For the molecule `CCOc1cc(Oc2ccc(C(F)(F)F)cc2Cl)ccc1[N+](=O)[O-]`, the AC50 was 6.37 µM (active).

Regarding `OC(c1ccc(Cl)cc1)(c1cncnc1)c1ccccc1Cl` (stereo not drawn), the AC50 was 0.944 µM (active).

In the case of `CC1COC(Cn2cncn2)(c2ccc(Oc3ccc(Cl)cc3)cc2Cl)O1` (stereo not drawn), the AC50 was 2.93 µM (active).

On to `Cc1c(F)c(F)c(COC(=O)C2C(/C=C(\Cl)C(F)(F)F)C2(C)C)c(F)c1F` (stereo not drawn), for which the AC50 is 8.33 µM (active).

Regarding `CCc1nn(C)c(C(=O)NCc2ccc(C(C)(C)C)cc2)c1Cl`, the AC50 was 6.22 µM (active).

Regarding `CCCCOC(=O)c1ccccc1C(=O)OCCCC`, the outcome was inactive.

As to `CO/C=C(/C(=O)OC)c1ccccc1Oc1cc(Oc2ccccc2C#N)ncn1`, the molecule was called inactive.

As for `CC1=C(C(=O)Nc2ccccc2)SCCO1`, the AC50 was 9.69 µM (active).

In the case of `COc1ccc(C(c2ccc(OC)cc2)C(Cl)(Cl)Cl)cc1`, the molecule was called inactive.
